PubChem BioAssay (Tox21)
Inconclusive results are not listed. Calls of active or inactive are those of the source. Unless noted, calls follow the shape of the dose curve; as a rule, active = well fitted curve in the direction sought with a large enough effect in the repeat runs; inconclusive = weak or mixed curves; inactive = no such curve, though single readings can be large; an effect the other way counts as inactive or inconclusive.

Experiments:
[1] = qHTS assay to identify small molecule antagonists of the estrogen receptor alpha (ER-alpha) signaling pathway using the BG1 cell line in the presence of 0.1 nM 17-beta-estradiol - cell viability counter screen (AID 1259241); also: nearly all actives have a fitted effect of over 40% in size
Method in brief: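 The cell line endogenously expresses full-length ER-alpha and carries four EREs driving luciferase. Cells are cultured 5 days hormone-free, treated 22 hr with compounds and 0.1 nM estradiol, then viability is read by fluorescence.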

[2] = qHTS assay to identify small molecule antagonists of the androgen receptor (AR) signaling pathway using the MDA cell line in the presence of 0.5 nM R1881 - cell viability counter screen (AID 1259242); also: nearly all actives have a fitted effect of over 45% in size
Method in brief: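 MDA-kb2 cells (MMTV-luciferase, AR/GR responsive) were treated with compounds plus 0.5 nM R1881 (final) for 16 hr at 37C, 0% CO2. Viability was then read in the same wells as live-cell protease fluorescence (CellTiter-Fluor, 30 min).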

[3] = target: Estrogen receptor (Homo sapiens) (UniProt P03372); experiment: qHTS assay to identify small molecule antagonists of the estrogen receptor alpha (ER-alpha) signaling pathway using the BG1 cell line in the presence of 0.1 nM 17-beta-estradiol (AID 1259244); also: nearly all actives have a fitted effect of over 50% in size
Method in brief: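 VM7Luc4E2 cells (endogenous full-length ER-alpha, 4×ERE-luciferase), kept 5 days in phenol red-free, charcoal-stripped FBS medium; 4,000 cells/well. Compounds added with 0.1 nM (final) 17beta-estradiol, 22 hr at 37C; luminescence read with ONE-Glo after 30 min.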

[4] = qHTS assay to identify small molecule HDAC inhibitors (AID 1259364); also: top concentration of the series differs between compounds; nearly all actives have a fitted effect of over 45% in size
Method in brief: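 Wild-type HCT-116 cells, plated overnight at 37 C, exposed to compounds 2 hr at 37 C; luminogenic HDAC-Glo substrate then added 30 min at room temperature. Luminescence reports relative endogenous class I/II HDAC activity.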

[5] = qHTS assay to identify small molecule HDAC inhibitors - cell viability counter screen (AID 1259365); also: series mostly up to about 92 µM; nearly all actives have a fitted effect of over 50% in size
Method in brief: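 Viability readout: CellTiter-Glo luminescence. Wild-type HCT-116 cells, 2hr compound treatment following overnight attachment at 37 C.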

[6] = qHTS assay to identify small molecule agonists of the sonic hedgehog signaling (Shh) pathway - cell viability counter screen (AID 1259366); also: nearly all actives have a fitted effect of over 50% in size; also: potency is read from the fitted curve at half-maximal effect
Method in brief: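 Viability measured fluorometrically (CellTiter-Fluor, 1hr, 37C) in 3T3 Gli1-Luc reporter cells after 23hr compound exposure within a 24hr incubation at 37C/5% CO2.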

[7] = qHTS assay to identify small molecule agonists of the sonic hedgehog signaling (Shh) pathway (AID 1259368; calls by dose curve;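 also: NIH/3T3-derived 3T3Gli1-Luc cells carrying a stable Gli1-driven firefly luciferase reporter; series mostly up to about 92 µM; nearly all actives have a fitted effect of over 15% in size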)
Method in brief: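 NIH/3T3-derived 3T3Gli1-Luc cells with stably integrated Gli1-driven firefly luciferase, 2,000 cells/well, compounds added after 4 hr. Incubated 24 hr at 37C, 5% CO2; luminescence read after 30 min with luciferase reagent at room temperature.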

[8] = qHTS assay to identify small molecule agonists of the androgen receptor (AR) signaling pathway in the presence of an antagonist - cell viability counter screen (AID 1259379);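 also: MDA-kb2 human breast cancer cells carrying an MMTV luciferase reporter; series mostly up to about 92 µM; nearly all actives have a fitted effect of over 25% in size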
Method in brief: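 MDA-kb2 cells (MMTV-luciferase, AR/GR), 3,000/well, 5 h attachment, then 3.0 µM nilutamide (final) and compounds at 15 concentrations. Viability by CellTiter-Fluor fluorescence after 16 h at 37 °C, 0% CO2, in the reporter wells.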

[9] = qHTS assay to identify small molecule agonists of the estrogen receptor beta (ER-beta) signaling pathway - cell viability counter screen (AID 1259380); also: nearly all actives have a fitted effect of over 30% in size; also: potency is read from the fitted curve at half-maximal effect
Method in brief: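 ER-beta-UAS-bla HEK293T cells in medium with 2% charcoal-stripped FBS, pre-incubated 6 hr, then treated 16 hr at 37C. Cytotoxicity read in the same wells by CellTiter-Glo luminescence after 30 min at room temperature.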

[10] = qHTS assay to identify small molecule antagonists of the estrogen receptor beta (ER-beta) signaling pathway - cell viability counter screen (AID 1259382); also: series mostly up to about 92 µM; nearly all actives have a fitted effect of over 55% in size
Method in brief: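 ER-beta-UAS-bla HEK293T cells in 2% charcoal-stripped FBS medium, treated with compound plus 1 nM 17-beta-estradiol for 16 h at 37C. Viability read by CellTiter-Glo luminescence after 30 min at room temperature in the same wells.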

[11] = target: Estrogen receptor (Homo sapiens) (UniProt P03372); experiment: qHTS assay to identify small molecule agonists of the estrogen receptor alpha (ER-alpha) signaling pathway in the presence of an antagonist (AID 1259383; calls by dose curve; also: top concentration of the series differs between compounds; nearly all actives have a fitted effect of over 15% in size)
Method in brief: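 VM7Luc4E2 cells express endogenous full-length ER-alpha with an ERE-luciferase reporter and were hormone-deprived for 5 days. Compounds at 15 concentrations were added with 10.0nM ICI-182,780 for 22hr at 37C. Luminescence was read with ONE-Glo.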

[12] = qHTS assay to identify small molecule agonists or antagonists of the thyroid stimulating hormone receptor (TSHR) signaling pathway - wild type cell line counter screen (AID 1259384; calls by dose curve)
Method in brief: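 Wild-type Hek293 cells, 800/well, 18 h at 37C, then compound with Ro20-1724 for 30 min RT. cAMP by HTRF (cAMP-d2/anti-cAMP cryptate), 1 h RT, fluorescence read. 15 concentrations, triplicates.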

[13] = target: Thyrotropin receptor (Homo sapiens) (UniProt P16473); experiment: qHTS assay to identify small molecule antagonists of the thyroid stimulating hormone receptor (TSHR) signaling pathway (AID 1259385; calls by dose curve; also: nearly all actives have a fitted effect of over 20% in size)
Method in brief: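 TSHR-HEK293 cells (800/well) plated 18 h, then compounds with Ro20-1724 and TSH at 1.5 ng/mL final, 30 min at room temperature. cAMP quantified by HTRF (cAMP-d2/anti-cAMP-cryptate, 1 h); 15 concentrations in triplicate.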

[14] = qHTS assay to identify small molecule antagonists of the sonic hedgehog signaling (Shh) pathway (AID 1259369; calls by dose curve; also: nearly all actives have a fitted effect of over 45% in size)
Method in brief: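 NIH/3T3-derived Gli1-Luc reporter cells plated 4 h, dosed with compound, then stimulated with conditioned medium for 24 h at 37 C. Firefly luciferase luminescence read after 30 min with detection reagent at room temperature.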

[15] = qHTS assay to identify small molecule antagonists of the sonic hedgehog signaling (Shh) pathway - cell viability counter screen (AID 1259367); also: nearly all actives have a fitted effect of over 55% in size
Method in brief: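 Seed 3T3 Gli1-Luc cells at 2,000 per well; incubate 4 hr; add compound in DMSO, then conditioned medium; incubate at 37C with 5% CO2; add CellTiter-Fluor after 23 hr; read fluorescence 1 hr later.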

[16] = target: Estrogen receptor beta (Homo sapiens) (UniProt Q92731); experiment: qHTS assay to identify small molecule agonists of the estrogen receptor beta (ER-beta) signaling pathway (AID 1259377; active = well fitted activation curve with a large enough effect in the signal ratio in the repeat runs, not every such curve was filed as active; the % refers to the signal ratio)
Method in brief: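 A UAS-controlled beta-lactamase reporter in ER-beta-UAS-bla HEK293T cells reports receptor activation. Compounds act for 16 hr at 37C in 2% charcoal-stripped serum, and a FRET substrate is read by fluorescence after 2 hours.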

[17] = target: Estrogen receptor beta (Homo sapiens) (UniProt Q92731); experiment: qHTS assay to identify small molecule antagonists of the estrogen receptor beta (ER-beta) signaling pathway (AID 1259378; active = well fitted inhibition curve with a large enough effect in the signal ratio in the repeat runs, not every such curve was filed as active; the % refers to the signal ratio)
Method in brief: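 ER-beta-UAS-bla HEK293T cells in 2% charcoal-stripped FBS medium treated with compound plus 1nM final 17-beta-estradiol for 16 hr at 37C. Beta-lactamase reporter read by FRET substrate fluorescence after 2 hours at room temperature.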

[18] = qHTS assay to identify small molecule phospholipidosis (PLD) inducers (AID 1259344; active = well fitted curve in the direction sought with a large enough effect; an effect the other way counts as inactive or inconclusive)
Method in brief: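 Quantitative HTS in HepG2: compound plus LipidTOX Red dye for 24 h, paraformaldehyde fixation with Hoechst 33342, widefield high-content imaging; amiodarone as positive and DMSO as negative control.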

[19] = target: Androgen receptor (Homo sapiens) (UniProt P10275); experiment: qHTS assay to identify small molecule agonists of the androgen receptor (AR) signaling pathway in the presence of an antagonist (AID 1259381; calls by dose curve; also: nearly all actives have a fitted effect of over 15% in size)
Method in brief: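 MDA-kb2 cells carrying MMTV-luciferase (AR/GR responsive), 3,000 cells/well, co-treated with 3.0 uM nilutamide final. Compounds at 15 concentrations, 16 hr at 37C without CO2. Luciferase luminescence read after 30 min with ONE-Glo.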

Measured: Potency

Sequence of Estrogen receptor beta (Homo sapiens) (Q92731 whole entry, looked up): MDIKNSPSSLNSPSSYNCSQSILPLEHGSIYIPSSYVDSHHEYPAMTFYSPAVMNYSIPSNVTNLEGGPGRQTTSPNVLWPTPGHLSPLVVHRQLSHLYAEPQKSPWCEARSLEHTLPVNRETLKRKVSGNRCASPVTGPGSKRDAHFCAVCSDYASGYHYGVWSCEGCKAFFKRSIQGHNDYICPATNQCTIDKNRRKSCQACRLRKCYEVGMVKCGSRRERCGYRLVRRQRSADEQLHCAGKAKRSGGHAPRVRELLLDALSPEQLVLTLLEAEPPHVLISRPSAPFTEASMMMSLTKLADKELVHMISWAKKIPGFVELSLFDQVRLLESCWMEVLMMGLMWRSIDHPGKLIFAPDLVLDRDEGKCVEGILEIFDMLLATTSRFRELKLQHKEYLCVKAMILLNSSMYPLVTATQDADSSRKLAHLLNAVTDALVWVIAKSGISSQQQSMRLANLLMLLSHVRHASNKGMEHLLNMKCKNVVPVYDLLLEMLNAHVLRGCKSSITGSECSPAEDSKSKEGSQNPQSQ
Sequence of Estrogen receptor (Homo sapiens) (P03372 whole entry, looked up): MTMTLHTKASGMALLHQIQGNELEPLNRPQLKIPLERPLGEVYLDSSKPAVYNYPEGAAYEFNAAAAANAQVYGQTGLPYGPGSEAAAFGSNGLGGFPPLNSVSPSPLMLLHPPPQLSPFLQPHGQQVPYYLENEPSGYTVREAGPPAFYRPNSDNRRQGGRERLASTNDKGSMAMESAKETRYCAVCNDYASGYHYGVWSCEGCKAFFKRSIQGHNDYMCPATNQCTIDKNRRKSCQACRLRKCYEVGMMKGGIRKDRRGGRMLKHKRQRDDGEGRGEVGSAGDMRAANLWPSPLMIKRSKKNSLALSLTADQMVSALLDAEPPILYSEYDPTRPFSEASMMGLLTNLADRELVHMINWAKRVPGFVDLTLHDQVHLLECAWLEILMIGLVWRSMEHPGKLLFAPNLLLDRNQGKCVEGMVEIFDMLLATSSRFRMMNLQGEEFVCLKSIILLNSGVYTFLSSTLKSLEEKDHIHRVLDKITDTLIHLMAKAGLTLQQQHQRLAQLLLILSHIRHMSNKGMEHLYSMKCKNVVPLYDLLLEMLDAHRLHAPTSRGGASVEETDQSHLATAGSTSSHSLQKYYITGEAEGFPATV
Sequence of Thyrotropin receptor (Homo sapiens) (P16473 whole entry, looked up): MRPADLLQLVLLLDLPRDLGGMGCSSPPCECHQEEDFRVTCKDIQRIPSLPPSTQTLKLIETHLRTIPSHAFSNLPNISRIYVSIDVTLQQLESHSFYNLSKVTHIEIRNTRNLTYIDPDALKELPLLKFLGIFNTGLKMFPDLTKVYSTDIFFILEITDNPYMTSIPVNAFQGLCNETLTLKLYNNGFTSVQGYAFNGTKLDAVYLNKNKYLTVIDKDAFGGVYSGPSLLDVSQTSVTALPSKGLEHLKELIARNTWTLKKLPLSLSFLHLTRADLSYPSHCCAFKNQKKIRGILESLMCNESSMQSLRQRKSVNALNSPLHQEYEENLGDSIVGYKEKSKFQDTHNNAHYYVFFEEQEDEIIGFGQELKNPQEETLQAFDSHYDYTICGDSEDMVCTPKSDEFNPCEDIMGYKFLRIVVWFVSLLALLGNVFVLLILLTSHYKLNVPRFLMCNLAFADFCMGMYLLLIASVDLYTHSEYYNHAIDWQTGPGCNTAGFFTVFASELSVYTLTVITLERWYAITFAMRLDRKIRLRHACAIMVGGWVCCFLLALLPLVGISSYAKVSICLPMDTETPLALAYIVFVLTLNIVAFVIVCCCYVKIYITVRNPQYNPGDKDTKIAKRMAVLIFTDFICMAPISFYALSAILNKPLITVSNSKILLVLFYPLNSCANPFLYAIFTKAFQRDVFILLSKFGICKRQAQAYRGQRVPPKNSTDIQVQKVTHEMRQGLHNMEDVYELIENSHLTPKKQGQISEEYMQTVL
Sequence of Androgen receptor (Homo sapiens) (P10275 whole entry, looked up): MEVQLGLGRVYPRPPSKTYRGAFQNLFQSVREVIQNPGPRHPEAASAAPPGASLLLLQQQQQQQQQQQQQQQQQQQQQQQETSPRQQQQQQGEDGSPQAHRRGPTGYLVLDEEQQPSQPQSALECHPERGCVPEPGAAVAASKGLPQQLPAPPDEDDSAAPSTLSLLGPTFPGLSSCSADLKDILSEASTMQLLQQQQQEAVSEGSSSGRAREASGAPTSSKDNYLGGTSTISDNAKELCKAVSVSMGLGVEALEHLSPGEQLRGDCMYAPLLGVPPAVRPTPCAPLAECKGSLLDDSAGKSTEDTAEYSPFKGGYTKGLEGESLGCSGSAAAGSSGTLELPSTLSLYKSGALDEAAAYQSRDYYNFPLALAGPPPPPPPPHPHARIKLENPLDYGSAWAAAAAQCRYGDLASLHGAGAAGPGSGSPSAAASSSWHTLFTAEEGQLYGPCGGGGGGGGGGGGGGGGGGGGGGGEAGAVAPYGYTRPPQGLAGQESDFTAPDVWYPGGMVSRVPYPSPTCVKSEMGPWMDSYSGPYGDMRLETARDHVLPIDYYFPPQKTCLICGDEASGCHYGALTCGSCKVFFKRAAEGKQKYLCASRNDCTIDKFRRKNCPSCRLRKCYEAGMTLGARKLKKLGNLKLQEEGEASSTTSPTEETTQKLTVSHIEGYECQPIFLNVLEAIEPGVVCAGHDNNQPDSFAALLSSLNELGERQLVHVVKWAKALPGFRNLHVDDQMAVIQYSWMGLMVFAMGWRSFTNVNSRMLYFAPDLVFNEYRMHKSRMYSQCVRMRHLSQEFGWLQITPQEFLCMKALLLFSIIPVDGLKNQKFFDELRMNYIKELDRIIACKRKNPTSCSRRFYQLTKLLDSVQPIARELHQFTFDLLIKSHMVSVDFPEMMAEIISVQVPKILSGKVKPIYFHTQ

O=C(NC(=O)c1c(F)cccc1F)Nc1cc(Cl)c(F)c(Cl)c1F
not listed: [14] | [15] | [16] | [17] | [18] | [19]
inactive: all other assays above

Cc1cccc2sc3nncn3c12
not listed: [7] | [15] | [16] | [17] | [18] | [19]
inactive: all other assays above

Cc1ccc2cc(C)ccc2c1
not listed: [3] | [11] | [12] | [13] | [18] | [19]
inactive: all other assays above

NC1(c2ccccc2)CCCCC1
active: [6] 30.4 µM
not listed: [7] | [15] | [17] | [18] | [19]
inactive: all other assays above

CCCC(C)C1(CC)C(=O)N=C(S)NC1=O (stereo unspecified)
inactive: [1] | [2] | [18] | [4] | [5] | [6] | [15] | [7] | [9] | [10]

CCC(C)(C#N)N=NC(C)(C#N)CC (stereo unspecified)
not listed: [7] | [11] | [15] | [18]
inactive: all other assays above

O=C1CCCCC1Cl (stereo unspecified)
not listed: [3] | [11] | [18] | [19]
inactive: all other assays above

C=CC=O
not listed: [3] | [11] | [18] | [19]
inactive: all other assays above

CC[C@H](O)C(C[C@H](C)N(C)C)(c1ccccc1)c1ccccc1
not listed: [6] | [9] | [10] | [14] | [15] | [16] | [18] | [19]
inactive: all other assays above

C=C1CC[C@@]2(O)[C@H]3Cc4ccc(O)c5c4[C@@]2(CCN3CC2CC2)[C@H]1O5
not listed: [3] | [9] | [11] | [18] | [19]
inactive: all other assays above

O=C(O)C(Cl)Br (stereo unspecified)
not listed: [3] | [9] | [11] | [13] | [18] | [19]
inactive: all other assays above

CC(C)[C@]12CC(=O)[C@H](C)[C@H]1C2
not listed: [3] | [9] | [11] | [13] | [18] | [19]
inactive: all other assays above

CC(C)NCC(O)c1ccc([N+](=O)[O-])cc1 (stereo unspecified)
not listed: [3] | [8] | [11] | [14] | [17] | [19]
inactive: all other assays above

CCc1cc(OC)c(C[C@H](C)N)cc1OC
active: [9] 71.5 µM
not listed: [3] | [6] | [8] | [10] | [11] | [19]
inactive: all other assays above

Cn1c(N)nc2c3cccnc3ccc21
inactive: [3]
